Experimental data reported in PubChem BioAssay.

Target: PEG-3 (UniProt Q6IN02)
Experiment: Peg3 promoter luciferase inhibitors, potency, dose response, cell-based, HeLa, CREF/GAPDH counter-screen panel (AID 624167)
Conditions: CREF/GAPDH counter-screens; HeLa PEG-Prom luciferase reporter, overnight, run 1, dose range 1, at 100 µM (top of the series) unless noted

Chain of PEG-3 (Q6IN02 whole entry, looked up): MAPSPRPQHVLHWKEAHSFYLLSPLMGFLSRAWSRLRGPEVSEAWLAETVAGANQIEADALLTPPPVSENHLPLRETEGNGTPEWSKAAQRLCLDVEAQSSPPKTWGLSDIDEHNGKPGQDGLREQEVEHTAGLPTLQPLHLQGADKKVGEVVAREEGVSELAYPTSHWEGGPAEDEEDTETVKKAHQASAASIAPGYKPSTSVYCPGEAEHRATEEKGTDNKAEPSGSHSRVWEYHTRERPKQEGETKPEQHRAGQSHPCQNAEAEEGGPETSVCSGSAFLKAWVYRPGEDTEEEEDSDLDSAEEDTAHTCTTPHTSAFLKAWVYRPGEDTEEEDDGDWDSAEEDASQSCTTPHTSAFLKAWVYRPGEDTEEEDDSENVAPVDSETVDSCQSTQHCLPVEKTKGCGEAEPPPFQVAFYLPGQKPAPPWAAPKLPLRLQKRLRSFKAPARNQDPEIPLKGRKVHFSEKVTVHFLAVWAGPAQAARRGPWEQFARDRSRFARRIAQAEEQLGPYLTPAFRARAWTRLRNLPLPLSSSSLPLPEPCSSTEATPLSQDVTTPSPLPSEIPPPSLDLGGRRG

In order of rising inhibition:
1. O=C(Nc1ccccc1)c1nc[nH]c1C(=O)NCCCCCCNC(=O)c1[nH]cnc1C(=O)Nc1ccccc1  -14.1%
2. CC(=O)c1ccc(-c2cnc3c(NC=O)cc(-c4ccccc4Oc4ccccc4)cn23)cc1  38.3%
3. O=C(N/N=C/c1cc([N+](=O)[O-])ccc1O)c1ccc(COc2ccc3c(c2)CCC3)o1  52.4%
4. CCCCCCN1C=C/C(=C\C=C(C#N)C#N)c2ccccc21  54.3%
5. Oc1c(I)cc(Cl)c2cccnc12  71.1%
6. Cc1ccc(-c2cc3c(N=O)c4ccccc4c-3n[nH]2)cc1  75.1%
7. COC1CC(C)C(OC)c2cc(O)cc(c2O)NC(=O)C(C)=CC=CC(C)C(OC(N)=O)C(C)=CC(C)C1OC (stereo not drawn)  94%
8. COc1ccc(S(=O)(=O)/N=C2\C=C(Nc3ccc(O)cc3)C(=O)c3ccccc32)cc1  96.4%
9. CC(=O)NC(c1ccc(Cl)cc1)c1ccc2cccnc2c1O (stereo not drawn)  97.5%
10. O=C(/C=C/c1ccccc1)Nc1cccc(C(=O)O)c1  99%
11. O=C(Nc1ccc(Cc2ccncc2)cc1)c1ccc([N+](=O)[O-])o1  99.1%
12. NC1=C(Br)C(=O)c2ncccc2C1=O  99.1%
13. COC1=C(Br)C(=O)c2ncccc2C1=O  99.3%
14. CN(C)c1ccc(/C=C/c2ccc3c4ccccc4ccc3[n+]2-c2ccccc2)cc1  99.3%
15. CCCC(=O)NC(c1ccc(Cl)cc1)c1ccc2cccnc2c1O (stereo not drawn)  99.9%
16. O=C(O)c1ccc(N/N=C/c2ccc3nccnc3c2)cc1  101%
17. CN=c1sc2c(n1C)C(=O)c1ccccc1C2=O  101%
18. COC1=CC(=O)c2c(ccc3ncnc(N)c23)C1=O  102%
